Data on 13 compounds can be found in PubChem BioAssay (EPA / NIEHS).

Results filed as inconclusive are left out. Active and inactive are the calls of the source. The calls were made as follows: active = hit-call score of the fitted dose curve at least 0.9, where 1 is the maximum; inconclusive = response in the unintended direction; inactive = score below 0.9.

human Neuropeptide Receptor Y1 (NPY1), NPY1R (gene 4886), sequence (P25929 whole entry, looked up): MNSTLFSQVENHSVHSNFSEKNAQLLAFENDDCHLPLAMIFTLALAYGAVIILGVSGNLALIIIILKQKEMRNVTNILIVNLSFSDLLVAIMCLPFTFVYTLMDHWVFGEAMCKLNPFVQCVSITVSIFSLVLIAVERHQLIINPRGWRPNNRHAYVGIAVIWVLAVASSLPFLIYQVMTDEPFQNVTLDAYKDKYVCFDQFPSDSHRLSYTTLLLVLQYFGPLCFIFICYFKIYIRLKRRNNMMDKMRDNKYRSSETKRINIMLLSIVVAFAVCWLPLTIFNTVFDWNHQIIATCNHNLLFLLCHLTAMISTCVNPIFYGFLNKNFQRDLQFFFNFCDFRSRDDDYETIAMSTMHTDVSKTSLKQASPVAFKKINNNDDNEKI
human Neurokinin, NK2 Receptor, TACR2 (gene 6865), sequence (P21452 whole entry, looked up): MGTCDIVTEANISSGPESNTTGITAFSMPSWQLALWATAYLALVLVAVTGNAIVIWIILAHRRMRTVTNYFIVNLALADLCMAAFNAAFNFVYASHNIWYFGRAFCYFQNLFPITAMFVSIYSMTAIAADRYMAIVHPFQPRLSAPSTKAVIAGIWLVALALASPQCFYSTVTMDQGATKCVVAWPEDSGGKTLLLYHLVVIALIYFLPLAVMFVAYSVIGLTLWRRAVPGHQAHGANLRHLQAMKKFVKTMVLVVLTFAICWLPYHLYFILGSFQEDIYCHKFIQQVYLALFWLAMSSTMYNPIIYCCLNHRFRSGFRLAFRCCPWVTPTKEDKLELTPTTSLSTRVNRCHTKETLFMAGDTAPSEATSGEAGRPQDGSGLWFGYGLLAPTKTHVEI
Muscarinic acetylcholine receptor M2 (Homo sapiens), sequence (P08172 whole entry, looked up): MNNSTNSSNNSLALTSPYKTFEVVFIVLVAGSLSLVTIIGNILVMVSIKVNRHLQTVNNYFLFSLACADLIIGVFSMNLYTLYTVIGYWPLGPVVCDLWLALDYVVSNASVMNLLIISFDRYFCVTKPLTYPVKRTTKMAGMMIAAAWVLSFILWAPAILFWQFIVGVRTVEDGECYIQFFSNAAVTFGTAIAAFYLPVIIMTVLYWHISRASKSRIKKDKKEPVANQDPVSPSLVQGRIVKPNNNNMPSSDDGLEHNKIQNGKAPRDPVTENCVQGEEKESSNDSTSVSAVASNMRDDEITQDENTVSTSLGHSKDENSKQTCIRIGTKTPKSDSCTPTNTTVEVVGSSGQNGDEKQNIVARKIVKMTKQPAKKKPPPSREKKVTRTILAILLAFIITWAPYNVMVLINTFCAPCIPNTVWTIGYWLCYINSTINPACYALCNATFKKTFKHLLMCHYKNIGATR
Neuropeptide Y receptor type 2 (Homo sapiens), sequence (P49146 whole entry, looked up): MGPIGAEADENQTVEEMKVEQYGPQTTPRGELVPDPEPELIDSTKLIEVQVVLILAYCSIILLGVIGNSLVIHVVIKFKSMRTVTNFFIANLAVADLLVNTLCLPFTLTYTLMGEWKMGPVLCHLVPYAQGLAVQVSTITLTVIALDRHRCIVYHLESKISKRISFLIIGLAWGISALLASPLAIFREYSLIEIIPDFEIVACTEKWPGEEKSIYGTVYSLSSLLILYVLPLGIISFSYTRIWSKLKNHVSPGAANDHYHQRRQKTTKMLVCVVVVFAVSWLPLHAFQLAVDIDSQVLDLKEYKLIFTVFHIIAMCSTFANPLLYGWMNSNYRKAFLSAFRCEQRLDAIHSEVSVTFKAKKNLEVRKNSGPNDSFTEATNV
human Muscarinic, M4 Receptor, CHRM4 (gene 1132), sequence (P08173 whole entry, looked up): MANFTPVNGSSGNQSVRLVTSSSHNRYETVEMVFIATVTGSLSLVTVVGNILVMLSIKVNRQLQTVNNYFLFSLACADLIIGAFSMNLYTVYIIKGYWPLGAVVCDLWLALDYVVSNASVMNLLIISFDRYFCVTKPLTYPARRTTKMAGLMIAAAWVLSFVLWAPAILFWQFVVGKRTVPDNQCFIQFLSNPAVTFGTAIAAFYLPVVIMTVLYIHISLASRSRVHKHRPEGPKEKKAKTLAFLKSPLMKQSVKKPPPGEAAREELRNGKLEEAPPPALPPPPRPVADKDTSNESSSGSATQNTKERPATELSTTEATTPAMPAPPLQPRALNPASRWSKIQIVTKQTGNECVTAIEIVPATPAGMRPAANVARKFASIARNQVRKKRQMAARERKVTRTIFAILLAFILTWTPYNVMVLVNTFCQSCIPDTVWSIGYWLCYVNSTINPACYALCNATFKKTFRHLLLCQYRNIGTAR
Muscarinic acetylcholine receptor M5 (Homo sapiens), sequence (P08912 whole entry, looked up): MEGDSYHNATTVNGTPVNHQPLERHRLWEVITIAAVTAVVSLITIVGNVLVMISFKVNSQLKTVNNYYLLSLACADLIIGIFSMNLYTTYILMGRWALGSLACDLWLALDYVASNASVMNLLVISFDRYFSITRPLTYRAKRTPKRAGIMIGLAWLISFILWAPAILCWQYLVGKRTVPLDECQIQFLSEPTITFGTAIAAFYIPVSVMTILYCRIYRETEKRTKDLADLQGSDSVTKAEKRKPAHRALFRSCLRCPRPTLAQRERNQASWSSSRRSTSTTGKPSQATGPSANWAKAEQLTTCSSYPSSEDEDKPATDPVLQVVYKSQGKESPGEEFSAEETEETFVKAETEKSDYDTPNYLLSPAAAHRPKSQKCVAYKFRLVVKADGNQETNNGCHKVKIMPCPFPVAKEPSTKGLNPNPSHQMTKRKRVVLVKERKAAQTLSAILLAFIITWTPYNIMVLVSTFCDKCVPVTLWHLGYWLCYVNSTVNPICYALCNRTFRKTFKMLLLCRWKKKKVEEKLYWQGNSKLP

The target of one assay is Muscarinic acetylcholine receptor M2 (Homo sapiens) (UniProt P08172). The assay is described as follows: NVS_GPCR_hM2: NovaScreen (NVS) G Protein-Coupled Receptor Assay for human Muscarinic, M2 Receptor (AID 2283273). The method, boiled down:
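CHO membrane prep, radioligand + test compound, 1 h; filtration, scintillation count. Screen 25 uM duplicate → conc. series for actives. Readout: decrease in binding vs DMSO control.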
As a reminder, the AC50 is the concentration at which the activity in the assay is half-maximal. With `Cc1nccn1-c1ccc(Sc2cccc(C3(C(N)=O)CCOCC3)c2)cc1`, the AC50 was 6.6 µM (active).
For the compound `CCCCCCCCCC`, the result was inactive.
For the compound `c1ccc(C(O[C@@H]2CCCN(CCc3ccc4c(c3)OCO4)C2)c2ccccc2)cc1`, the half-maximal activity concentration (AC50) is 0.0461 µM (active).
Consider `Cc1ncc([C@@H](CCCCCCc2ccc3c(n2)NCCC3)CC(=O)O)cn1`, for which the AC50 was 19.2 µM (active).
The same measure, in the same setting: then `COc1cc(C(C)C)c2c(c1)S(=O)(=O)N(COc1cc(=O)n3cccc(OCCN4CCCCC4)c3n1)C2=O`, with 0.681 µM (active).
In the case of `CCn1nc(C)c2c1C(=O)NCC(c1ccc(O)cc1)=N2`, the call was inactive.

A further assay has as its target human Muscarinic, M4 Receptor, CHRM4 (gene 1132) (UniProt P08173). The assay is described as follows: NVS_GPCR_hM4: NovaScreen (NVS) G Protein-Coupled Receptor Assay for human Muscarinic, M4 Receptor (AID 2283274). The method, boiled down:
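Cell-free radioligand displacement using CHO-derived human M4 receptor protein, 1 h after dosing; bound radioactivity by filtration and scintillation counting. Primary screen single 25 uM duplicate, actives followed in concentration series.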
In the case of `Cc1nccn1-c1ccc(Sc2cccc(C3(C(N)=O)CCOCC3)c2)cc1`, the AC50 is 6.73 µM (active).
In the case of `O=S(=O)(O)c1ccc(N=Nc2c(O)ccc3cc(S(=O)(=O)O)ccc23)cc1`, the outcome was inactive.
The same measure, in the same setting: to `CCCCCCCCCC` belongs “inactive”.
As to `c1ccc(C(O[C@@H]2CCCN(CCc3ccc4c(c3)OCO4)C2)c2ccccc2)cc1`, the half-maximal activity concentration (AC50) was 0.0501 µM (active).
On to `COc1cc(C(C)C)c2c(c1)S(=O)(=O)N(COc1cc(=O)n3cccc(OCCN4CCCCC4)c3n1)C2=O`, for which the half-maximal activity concentration (AC50) is 3.98 µM (active).
Turning to `CCn1nc(C)c2c1C(=O)NCC(c1ccc(O)cc1)=N2`, the compound was called inactive.
Still for that read-out and setting: then `C=CCc1cc(S(=O)(=O)c2ccc(O)c(CC=C)c2)ccc1O`, with “inactive”.

The target of another assay is Muscarinic acetylcholine receptor M5 (Homo sapiens) (UniProt P08912). In words: NVS_GPCR_hM5: NovaScreen (NVS) G Protein-Coupled Receptor Assay for human Muscarinic, M5 Receptor (AID 2283275). The method, boiled down:
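Radioligand displacement on CHO-derived membrane preparations, 1 h, filter-based scintillation counting. Single-concentration duplicate screen at 25 uM; hits (e.g. 30% inhibition) retested in singleton concentration-response up to 50 uM. Loss of binding fitted versus DMSO.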
Regarding `Cc1nccn1-c1ccc(Sc2cccc(C3(C(N)=O)CCOCC3)c2)cc1`, the result was inactive.
Consider `CCCCCCCCCCCCCCCCOS(=O)(=O)O`, for which the AC50 is 8.94 µM (active).
For `c1ccc(C(O[C@@H]2CCCN(CCc3ccc4c(c3)OCO4)C2)c2ccccc2)cc1`, the half-maximal activity concentration (AC50) is 0.00937 µM (active).
For `COc1cc(C(C)C)c2c(c1)S(=O)(=O)N(COc1cc(=O)n3cccc(OCCN4CCCCC4)c3n1)C2=O`, the concentration at half-maximal activity (AC50) is 3.71 µM (active).
Take `CCn1nc(C)c2c1C(=O)NCC(c1ccc(O)cc1)=N2`: the outcome was inactive.
For the compound `C=CCc1cc(S(=O)(=O)c2ccc(O)c(CC=C)c2)ccc1O`, the AC50 is 25 µM (active).

A further assay deals with human Neuropeptide Receptor Y1 (NPY1), NPY1R (gene 4886) (UniProt P25929). In words: NVS_GPCR_hNPY1: NovaScreen (NVS) G Protein-Coupled Receptor Assay for human Neuropeptide Receptor Y1 (NPY1) (AID 2283276). The method, boiled down:
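Cell-free radioligand binding using receptor extracted from SK-N-MC cells, 1 h incubation, filter-based scintillation counting. Primary screen single concentration 25 uM in duplicate; actives followed in concentration series. Loss of bound signal scored versus DMSO.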
On to `CCN(CC)C(=S)SSC(=S)N(CC)CC`, for which the AC50 was 17.5 µM (active).
As to `CCCCCCCCCC`, the compound was classed as inactive.
The same measure, in the same setting: to `c1ccc(C(O[C@@H]2CCCN(CCc3ccc4c(c3)OCO4)C2)c2ccccc2)cc1` belongs “inactive”; to `CCn1nc(C)c2c1C(=O)NCC(c1ccc(O)cc1)=N2`, “inactive”.

Another assay addresses Neuropeptide Y receptor type 2 (Homo sapiens) (UniProt P49146). The assay is described as follows: NVS_GPCR_hNPY2: NovaScreen (NVS) G Protein-Coupled Receptor Assay for human Neuropeptide Receptor Y2 (NPY2) (AID 2283277). The method, boiled down: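 Radioligand binding on membranes extracted from SK-N-MC cells, cell-free, read 1 h after dosing by filter-based scintillation counting. Loss of signal vs DMSO. Primary screen in duplicate at 25 uM; actives followed up in concentration-response up to 50 uM.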
With `CCCCCCCCCCCCCCCCOS(=O)(=O)O`, the result was inactive.
Turning to `CCCCCCCC/C=C\CCCCCCCC(=O)OC[C@@H](O)[C@H]1OC[C@H](O)[C@H]1O`, the outcome was inactive.
For `COc1cc(C(C)C)c2c(c1)S(=O)(=O)N(COc1cc(=O)n3cccc(OCCN4CCCCC4)c3n1)C2=O`, the AC50 was 0.84 µM (active).

The target of another assay is human Neurokinin, NK2 Receptor, TACR2 (gene 6865) (UniProt P21452). The assay is described as follows: NVS_GPCR_hNK2: NovaScreen (NVS) G Protein-Coupled Receptor Assay for human Neurokinin, NK2 Receptor (AID 2283278).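 Also: actives reduce bound radioligand signal relative to DMSO baseline.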 The procedure:
NVS_GPCR_hNK2 is a biochemical, single-readout assay that uses extracted gene-proteins from CHO in a cell-free assay. Measurements were taken 4 hours after chemical dosing in a 96-well plate.NVS_GPCR_hNK2 is one of one assay component(s) measured or calculated from the NVS_GPCR_hNK2 assay. It is designed to make measurements of radioligand binding, a form of binding reporter, as detected with scintillation counting signals by Filter-based radiodetection technology.Data from the assay component NVS_GPCR_hNK2 was analyzed into 1 assay endpoint. This assay endpoint, NVS_GPCR_hNK2, was analyzed in the positive analysis fitting direction relative to DMSO as the negative control and baseline of activity. Using a type of binding reporter, loss-of-signal activity can be used to understand changes in the binding as they relate to the gene TACR2. Furthermore, this assay endpoint can be referred to as a primary readout, because the performed assay has only produced 1 assay endpoint. To generalize the intended target to other relatable targets, this assay endpoint is annotated to the gpcr intended target family, where the subfamily is rhodopsin-like receptor.
Binding assays used specific radioligands (tritiated, iodinated) with non-radioactive competitive displacement ligands in agonist or antagonist protocols (as indicated) and various reference compounds and inhibitors to titrate specific binding to receptors and transporters. Most enzyme assays (CYPs, kinases, phosphatases, proteases, HDACs) used recombinant protein and specific substrates (fluorescence mostly, some colorimetric and radioactive) and inhibitors, followed by a biochemical separation of substrate and product. All assays for the biochemical HTS were initially run in duplicate at a single concentration (10 uM for CYP450 assays and 25 uM for all others). […] Each assay was run with positive and negative controls, and concurrent controls on every plate. The follow-up (secondary) screen tested active chemical-pairs in concentration series, as well as a few additional assays not tested in the primary screen, some selected negative inactives, and several cases re-run in the concentration series for confirmatory purposes.
Consider `OCc1c[nH]c2ccccc12`, for which the AC50 was 19.7 µM (active).
Still for that read-out and setting: then `CCN(CC)C(=S)SSC(=S)N(CC)CC`, with 1.35 µM (active).
On to `CCCCCCCCCC`, for which the compound was called inactive.
In the case of `c1ccc(C(O[C@@H]2CCCN(CCc3ccc4c(c3)OCO4)C2)c2ccccc2)cc1`, the AC50 was 5.79 µM (active).
`CCn1nc(C)c2c1C(=O)NCC(c1ccc(O)cc1)=N2`: the compound was classed as inactive.
Consider `NNC(=O)c1ccncc1`, for which the concentration at half-maximal activity (AC50) is 2.18 µM (active).
Same read-out and setting: then `C=CCc1cc(S(=O)(=O)c2ccc(O)c(CC=C)c2)ccc1O`, with 20.6 µM (active).
